Results from PubChem BioAssay AID1159580 (chemical genetic matrix, 2015).
Hit rate of the full screen: of about 5,500 compounds, about 2,000 (36%) were called active. Another 18% or so got no clear call; they are omitted. Rule as the data show it: active = normalized growth mostly below about 0.91 (no sharp cut-off); inconclusive = no clear call, values can overlap the other calls; inactive = mostly above about 0.92. The list shows a part of the results.

Assay: chemical genetic growth profiling, strain panel (AID 1159580);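 also: tested at 20 µM; growth read once vehicle control cultures reached saturation at 30 °C; 1 = growth at the plate median or of vehicle wells; lower values mean less growth of the strain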
Conditions: growth OD

Measured: normalized growth

Cc1occc(=O)c1/C=C/O
inactive: S. cerevisiae deletion strains, locus YBR021W, strain FUR4, hits give low values 0.994 | S. cerevisiae deletion strains, locus YBR229C, strain ROT2, hits give low values 1 | S. cerevisiae deletion strains, locus YCL029C, strain bik1, hits give low values 1.02 | S. cerevisiae deletion strains, locus YDL035C, strain GPR1, hits give low values 0.999 | S. cerevisiae deletion strains, locus YDL074C, strain BRE1, hits give low values 1.01 | S. cerevisiae deletion strains, locus YDL101C, strain DUN1, hits give low values 1 | S. cerevisiae deletion strains, locus YDL134C, strain PPH21, hits give low values 0.997 | S. cerevisiae deletion strains, locus YDL185W, strain tfp1, hits give low values 1.03 | S. cerevisiae deletion strains, locus YDL192W, strain arf1, hits give low values 1.02 | S. cerevisiae deletion strains, locus YDR101C, strain arx1, hits give low values 0.989 | S. cerevisiae deletion strains, locus YDR150W, strain NUM1, hits give low values 0.999 | S. cerevisiae deletion strains, locus YDR162C, strain NBP2, hits give low values 0.991 | S. cerevisiae deletion strains, locus YDR318W, strain mcm21, hits give low values 1.01 | S. cerevisiae deletion strains, locus YDR388W, hits give low values 1.01 | S. cerevisiae deletion strains, locus YDR502C, strain sam2, hits give low values 0.995 | S. cerevisiae deletion strains, locus YEL061C, strain CIN8, hits give low values 1 | S. cerevisiae deletion strains, locus YER110C, hits give low values 1.02 | S. cerevisiae deletion strains, locus YER155C, strain BEM2, hits give low values 0.996 | S. cerevisiae deletion strains, locus YER167W, strain BCK2, hits give low values 0.996 | S. cerevisiae deletion strains, locus YGL078C, strain dbp3, hits give low values 1.03 | S. cerevisiae deletion strains, locus YGL086W, strain mad1, hits give low values 0.989 | S. cerevisiae deletion strains, locus YGL248W, strain PDE1, hits give low values 0.995 | S. cerevisiae deletion strains, locus YGR078C, strain PAC10, hits give low values 0.996 | S. cerevisiae deletion strains, locus YGR135W, strain pre9, hits give low values 1.02 | S. cerevisiae deletion strains, locus YGR252W, strain gcn5, hits give low values 0.985 | S. cerevisiae deletion strains, locus YHR030C, strain SLT2, hits give low values 1 | S. cerevisiae deletion strains, locus YHR079C, strain IRE1 (second series), hits give low values 1.02 | S. cerevisiae deletion strains, locus YHR094C, strain hxt1, hits give low values 1.01 | S. cerevisiae deletion strains, locus YHR129C, strain ARP1, hits give low values 1 | S. cerevisiae deletion strains, locus YHR200W, strain rpn10, hits give low values 1.01 | S. cerevisiae deletion strains, locus YIL066C, strain RNR3, hits give low values 1 | S. cerevisiae deletion strains, locus YIL073C, strain SPO22, hits give low values 1.03 | S. cerevisiae deletion strains, locus YIL125W, strain kgd1, hits give low values 1.01 | S. cerevisiae deletion strains, locus YIR030C, strain dcg1, hits give low values 1.01 | S. cerevisiae deletion strains, locus YJL095W, strain BCK1, hits give low values 0.989 | S. cerevisiae deletion strains, locus YJL134W, strain LCB3, hits give low values 1.01 | S. cerevisiae deletion strains, locus YJL168C, strain set2, hits give low values 1.01 | S. cerevisiae deletion strains, locus YJL187C, strain SWE1 (second series), hits give low values 0.998 | S. cerevisiae deletion strains, locus YJR043C, strain POL32, hits give low values 0.991 | S. cerevisiae deletion strains, locus YJR075W, strain HOC1, hits give low values 0.995 | S. cerevisiae deletion strains, locus YKL009W, strain mrt4, hits give low values 1.01 | S. cerevisiae deletion strains, locus YKL068W, hits give low values 1.01 | S. cerevisiae deletion strains, locus YKL085W, strain MDH1 (second series), hits give low values 1.02 | S. cerevisiae deletion strains, locus YKL085W, strain MDH1, hits give low values 1.02 | S. cerevisiae deletion strains, locus YKL190W, strain CNB1, hits give low values 1.01 | S. cerevisiae deletion strains, locus YKR001C, strain vps1, hits give low values 1.01 | S. cerevisiae deletion strains, locus YLR039C, strain RIC1, hits give low values 1.02 | S. cerevisiae deletion strains, locus YLR058C, strain SHM2, hits give low values 1 | S. cerevisiae deletion strains, locus YLR102C, strain apc9, hits give low values 1.01 | S. cerevisiae deletion strains, locus YLR262C, strain YPT6, hits give low values 1.07 | S. cerevisiae deletion strains, locus YLR268W, strain sec22, hits give low values 1.01 | S. cerevisiae deletion strains, locus YLR330W, strain CHS5, hits give low values 1 | S. cerevisiae deletion strains, locus YLR342W, strain FKS1 (second series), hits give low values 1.01 | S. cerevisiae deletion strains, locus YLR371W, strain rom2, hits give low values 1.02 | S. cerevisiae deletion strains, locus YLR418C, strain cdc73, hits give low values 0.977 | S. cerevisiae deletion strains, locus YML016C, strain PPZ1, hits give low values 1 | S. cerevisiae deletion strains, locus YML032C, strain rad52, hits give low values 1.01 | S. cerevisiae deletion strains, locus YML124C, strain tub3, hits give low values 1.01 | S. cerevisiae deletion strains, locus YMR078C, strain ctf18, hits give low values 1 | S. cerevisiae deletion strains, locus YMR223W, strain ubp8, hits give low values 0.997 | S. cerevisiae deletion strains, locus YMR263W, strain SAP30, hits give low values 0.999 | S. cerevisiae deletion strains, locus YMR307W, strain GAS1, hits give low values 1.02 | S. cerevisiae deletion strains, locus YNL067W, strain RPL9B, hits give low values 0.993 | S. cerevisiae deletion strains, locus YNL153C, strain GIM3, hits give low values 0.994 | S. cerevisiae deletion strains, locus YNL233W, strain BNI4, hits give low values 0.974 | S. cerevisiae deletion strains, locus YNL250W, strain rad50, hits give low values 1.01 | S. cerevisiae deletion strains, locus YNL271C, strain bni1, hits give low values 1.04 | S. cerevisiae deletion strains, locus YNL298W, strain CLA4, hits give low values 1.02 | S. cerevisiae deletion strains, locus YNL307C, strain MCK1, hits give low values 1.02 | S. cerevisiae deletion strains, locus YNR052C, strain pop2, hits give low values 1.01 | S. cerevisiae deletion strains, locus YOL006C, strain TOP1, hits give low values 0.981 | S. cerevisiae deletion strains, locus YOL012C, strain htz1 0.887 | S. cerevisiae deletion strains, locus YOL147C, strain pex11, hits give low values 1.01 | S. cerevisiae deletion strains, locus YOR061W, strain CKA2, hits give low values 1.01 | S. cerevisiae deletion strains, locus YOR069W, strain VPS5, hits give low values 1 | S. cerevisiae deletion strains, locus YOR136W, strain idh2, hits give low values 1.02 | S. cerevisiae deletion strains, locus YOR144C, strain elg1, hits give low values 1.01 | S. cerevisiae deletion strains, locus YOR184W, strain ser1, hits give low values 1 | S. cerevisiae deletion strains, locus YOR316C, strain cot1, hits give low values 1.03 | S. cerevisiae deletion strains, locus YPL241C, strain CIN2, hits give low values 1 | S. cerevisiae deletion strains, locus YPR119W, strain clb2, hits give low values 1.02 | S. cerevisiae deletion strains, locus YPR141C, strain kar3, hits give low values 1.02 | S. cerevisiae deletion strains, locus YPR163C, strain tif3, hits give low values 0.994 | S. cerevisiae deletion strains, locus YPR167C, strain met16, hits give low values 1.02 | S. cerevisiae deletion strains, strain wtn01, hits give low values 1.03 | S. cerevisiae strains, strain wild type, hits give low values 1.01
